Data reported in publication PMC7862700, “An all-to-all approach to the identification of sequence-specific readers for epigenetic DNA modifications on cytosine”.

Assays:
Assay in all cases: DAPPL (digital affinity profiling via proximity ligation, sequencing); 10 mM Tris-HCl pH 7.5, 50 mM NaCl, 1 mM DTT, 4% glycerol, room temperature, 30 min; GST-TFs on glutathione beads, 16-mer random dsDNA library, 0.1% formaldehyde crosslink after washing; high values mean tight binding
FEV = target: T1, FEV (Homo sapiens, UniProt Q99581 1-238); settings: protein: recombinant; tags: N-terminal GST; dsDNA, one strand shown
T1 sequence: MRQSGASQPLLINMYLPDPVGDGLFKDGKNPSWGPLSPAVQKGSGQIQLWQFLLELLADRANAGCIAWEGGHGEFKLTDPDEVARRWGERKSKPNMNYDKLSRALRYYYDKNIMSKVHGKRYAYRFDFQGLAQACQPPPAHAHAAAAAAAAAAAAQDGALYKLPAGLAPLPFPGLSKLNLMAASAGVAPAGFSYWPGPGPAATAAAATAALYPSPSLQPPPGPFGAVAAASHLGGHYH
Method in brief: (§1)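 Human transcription factors were made in yeast as GST fusions, captured on glutathione beads and barcoded with DNA. With a tag-only sample included, the pool was incubated with 200 nmole of a random double-stranded 16-mer DNA library in Tris/NaCl/DTT/glycerol buffer at room temperature for 30 min, then crosslinked with 0.1% formaldehyde after washing, ligated by proximity, amplified and sequenced. For binding signal, each hexamer's read frequency for a factor is divided by its frequency for the tag-only sample.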

ETV5 = ETV5 (Homo sapiens, UniProt P41161 1-510); settings: protein: recombinant; tags: N-terminal GST; dsDNA, one strand shown
Method in brief: as §1

HSF1 = HSF1 (Homo sapiens, UniProt Q00613 1-529); settings: protein: recombinant; tags: N-terminal GST; chain copies: 3; dsDNA, one strand shown
Method in brief: as §1

SPIC = target: T2, SPIC (Homo sapiens, UniProt Q8N5J4 1-248); settings: protein: recombinant; tags: N-terminal GST; dsDNA, one strand shown
T2 sequence: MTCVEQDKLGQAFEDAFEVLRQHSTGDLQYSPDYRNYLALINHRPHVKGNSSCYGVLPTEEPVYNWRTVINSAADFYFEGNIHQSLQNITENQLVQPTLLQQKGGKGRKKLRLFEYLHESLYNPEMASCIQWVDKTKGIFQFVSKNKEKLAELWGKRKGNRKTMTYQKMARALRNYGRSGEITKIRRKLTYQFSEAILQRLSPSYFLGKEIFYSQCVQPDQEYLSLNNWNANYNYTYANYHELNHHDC
Method in brief: as §1

ELF4 = ELF4 (Homo sapiens, UniProt Q99607 1-663); settings: protein: recombinant; tags: N-terminal GST; dsDNA, one strand shown
Method in brief: as §1

ELK4 = target: T3, ELK4 (Homo sapiens, UniProt P28324-2 1-405); settings: protein: recombinant; tags: N-terminal GST; dsDNA, one strand shown
T3 sequence: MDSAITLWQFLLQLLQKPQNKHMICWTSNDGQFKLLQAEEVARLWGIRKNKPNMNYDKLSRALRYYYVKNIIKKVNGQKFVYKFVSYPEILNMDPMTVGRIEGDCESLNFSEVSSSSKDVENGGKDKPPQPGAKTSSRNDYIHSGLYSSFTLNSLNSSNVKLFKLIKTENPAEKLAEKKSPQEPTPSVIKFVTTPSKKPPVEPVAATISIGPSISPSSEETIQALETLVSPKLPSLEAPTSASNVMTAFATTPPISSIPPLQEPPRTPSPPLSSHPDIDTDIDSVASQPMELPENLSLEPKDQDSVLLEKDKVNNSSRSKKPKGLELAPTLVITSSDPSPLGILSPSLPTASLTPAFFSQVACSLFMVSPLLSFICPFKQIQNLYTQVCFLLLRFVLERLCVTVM
Method in brief: as §1

ETV2 = target: T4, ETV2 (Homo sapiens, UniProt O00321 1-342); settings: protein: recombinant; tags: N-terminal GST; dsDNA, one strand shown
T4 sequence: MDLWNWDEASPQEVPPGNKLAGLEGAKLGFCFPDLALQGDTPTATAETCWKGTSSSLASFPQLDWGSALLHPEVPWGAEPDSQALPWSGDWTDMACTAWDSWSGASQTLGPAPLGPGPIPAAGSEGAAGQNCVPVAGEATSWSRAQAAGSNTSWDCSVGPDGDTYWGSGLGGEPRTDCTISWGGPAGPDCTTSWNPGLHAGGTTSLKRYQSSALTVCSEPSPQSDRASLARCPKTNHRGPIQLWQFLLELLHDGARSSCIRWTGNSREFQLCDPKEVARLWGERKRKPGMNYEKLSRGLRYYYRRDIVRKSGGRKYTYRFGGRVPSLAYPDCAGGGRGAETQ
Method in brief: as §1

ELF3 = target: T5, ELF3 (Homo sapiens, UniProt P78545 1-371); settings: protein: recombinant; tags: N-terminal GST; dsDNA, one strand shown
T5 sequence: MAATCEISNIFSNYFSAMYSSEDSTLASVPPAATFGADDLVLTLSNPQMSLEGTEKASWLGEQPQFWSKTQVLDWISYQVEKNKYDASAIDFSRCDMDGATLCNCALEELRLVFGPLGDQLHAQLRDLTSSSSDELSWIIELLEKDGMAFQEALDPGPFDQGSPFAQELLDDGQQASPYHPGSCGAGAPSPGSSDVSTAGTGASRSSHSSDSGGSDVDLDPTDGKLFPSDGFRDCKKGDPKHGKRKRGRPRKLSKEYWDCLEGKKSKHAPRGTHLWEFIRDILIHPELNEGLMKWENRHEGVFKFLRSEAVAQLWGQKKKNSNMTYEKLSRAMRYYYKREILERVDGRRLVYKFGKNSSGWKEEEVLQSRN
Method in brief: as §1

CRX = CRX (Homo sapiens, UniProt O43186 1-299); settings: protein: recombinant; tags: N-terminal GST; dsDNA, one strand shown
Method in brief: as §1

ETV1 = ETV1 (Homo sapiens, UniProt P50549 1-477); settings: protein: recombinant; tags: N-terminal GST; dsDNA, one strand shown
Method in brief: as §1

ERF = target: T6, ERF (Homo sapiens, UniProt P50548 1-548); settings: protein: recombinant; tags: N-terminal GST; dsDNA, one strand shown
T6 sequence: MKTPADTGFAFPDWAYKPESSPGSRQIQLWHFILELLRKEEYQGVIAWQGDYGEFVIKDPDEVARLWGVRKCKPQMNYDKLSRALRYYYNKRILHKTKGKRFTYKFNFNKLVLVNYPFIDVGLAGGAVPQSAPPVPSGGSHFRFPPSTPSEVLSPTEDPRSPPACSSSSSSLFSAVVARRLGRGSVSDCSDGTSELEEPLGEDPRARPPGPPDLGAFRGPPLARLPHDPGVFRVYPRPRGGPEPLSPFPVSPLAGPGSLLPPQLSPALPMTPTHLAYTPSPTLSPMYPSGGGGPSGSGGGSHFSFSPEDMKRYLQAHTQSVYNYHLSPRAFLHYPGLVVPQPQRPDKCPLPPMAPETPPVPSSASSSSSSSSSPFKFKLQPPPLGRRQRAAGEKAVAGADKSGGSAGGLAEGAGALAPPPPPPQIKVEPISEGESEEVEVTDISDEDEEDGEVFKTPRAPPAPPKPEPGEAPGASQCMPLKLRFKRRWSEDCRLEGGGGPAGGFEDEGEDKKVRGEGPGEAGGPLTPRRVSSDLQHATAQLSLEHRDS
Method in brief: as §1

ETV3L = target: T7, ETV3L (Homo sapiens, UniProt Q6ZN32 1-361); settings: protein: recombinant; tags: N-terminal GST; dsDNA, one strand shown
T7 sequence: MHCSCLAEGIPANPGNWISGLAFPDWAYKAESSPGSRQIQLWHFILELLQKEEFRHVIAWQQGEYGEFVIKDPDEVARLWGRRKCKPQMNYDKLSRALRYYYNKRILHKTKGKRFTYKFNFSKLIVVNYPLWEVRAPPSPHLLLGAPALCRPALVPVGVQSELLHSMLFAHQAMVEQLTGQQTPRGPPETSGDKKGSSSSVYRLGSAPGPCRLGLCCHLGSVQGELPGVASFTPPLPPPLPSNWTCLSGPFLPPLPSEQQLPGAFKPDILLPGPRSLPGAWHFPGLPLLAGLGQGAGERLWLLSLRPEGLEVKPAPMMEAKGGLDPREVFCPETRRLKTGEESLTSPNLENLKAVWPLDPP
Method in brief: as §1

ETS2 = target: T8, ETS2 (Homo sapiens, UniProt P15036 1-469); settings: protein: recombinant; tags: N-terminal GST; dsDNA, one strand shown
T8 sequence: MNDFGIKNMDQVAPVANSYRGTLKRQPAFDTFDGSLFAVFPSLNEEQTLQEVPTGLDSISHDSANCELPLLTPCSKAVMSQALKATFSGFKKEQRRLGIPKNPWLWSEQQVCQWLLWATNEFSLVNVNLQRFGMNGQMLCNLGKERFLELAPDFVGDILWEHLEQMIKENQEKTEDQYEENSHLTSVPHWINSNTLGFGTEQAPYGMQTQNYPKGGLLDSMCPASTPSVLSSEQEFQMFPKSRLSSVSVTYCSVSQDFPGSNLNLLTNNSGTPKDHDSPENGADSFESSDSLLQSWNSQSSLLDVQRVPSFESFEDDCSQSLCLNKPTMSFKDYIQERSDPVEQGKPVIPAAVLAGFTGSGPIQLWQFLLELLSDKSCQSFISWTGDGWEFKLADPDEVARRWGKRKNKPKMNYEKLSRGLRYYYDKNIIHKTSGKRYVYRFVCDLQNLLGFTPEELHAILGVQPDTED
Method in brief: as §1

SPDEF = target: T9, SPDEF (Homo sapiens, UniProt O95238 1-335); settings: protein: recombinant; tags: N-terminal GST; dsDNA, one strand shown
T9 sequence: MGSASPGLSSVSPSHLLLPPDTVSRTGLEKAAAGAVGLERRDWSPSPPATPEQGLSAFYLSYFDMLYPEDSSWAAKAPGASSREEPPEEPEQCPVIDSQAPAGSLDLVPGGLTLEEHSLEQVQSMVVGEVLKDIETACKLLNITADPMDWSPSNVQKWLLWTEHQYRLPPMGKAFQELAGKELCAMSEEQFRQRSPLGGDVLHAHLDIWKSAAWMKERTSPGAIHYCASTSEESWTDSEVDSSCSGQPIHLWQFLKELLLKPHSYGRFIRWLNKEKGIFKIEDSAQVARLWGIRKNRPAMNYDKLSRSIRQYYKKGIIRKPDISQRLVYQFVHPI
Method in brief: as §1

ETV7 = target: T10, ETV7 (Homo sapiens, UniProt Q9Y603 1-341); settings: protein: recombinant; tags: N-terminal GST; dsDNA, one strand shown
T10 sequence: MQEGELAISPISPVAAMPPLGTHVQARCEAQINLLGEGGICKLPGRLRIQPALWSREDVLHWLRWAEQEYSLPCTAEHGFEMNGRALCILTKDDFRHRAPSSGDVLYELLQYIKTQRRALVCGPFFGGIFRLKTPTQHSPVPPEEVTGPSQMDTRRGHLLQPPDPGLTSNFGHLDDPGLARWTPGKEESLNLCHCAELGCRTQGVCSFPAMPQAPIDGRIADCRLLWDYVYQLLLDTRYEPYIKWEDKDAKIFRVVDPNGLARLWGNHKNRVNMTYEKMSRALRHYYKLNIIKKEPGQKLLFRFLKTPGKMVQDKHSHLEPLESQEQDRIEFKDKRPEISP
Method in brief: as §1

ELF5 = target: T11, ELF5 (Homo sapiens, UniProt Q9UKW6-2 1-255); settings: protein: recombinant; tags: N-terminal GST; dsDNA, one strand shown
T11 sequence: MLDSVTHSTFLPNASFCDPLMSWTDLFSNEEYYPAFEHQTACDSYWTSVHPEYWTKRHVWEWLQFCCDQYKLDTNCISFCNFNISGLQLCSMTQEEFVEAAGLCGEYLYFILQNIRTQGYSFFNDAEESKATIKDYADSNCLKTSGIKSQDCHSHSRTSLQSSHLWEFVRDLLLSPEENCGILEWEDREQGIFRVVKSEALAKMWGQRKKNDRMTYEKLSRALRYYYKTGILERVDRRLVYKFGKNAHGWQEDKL
Method in brief: as §1

ETV3 = target: T12, ETV3 (Homo sapiens, UniProt P41162-2 1-143); settings: protein: recombinant; tags: N-terminal GST; dsDNA, one strand shown
T12 sequence: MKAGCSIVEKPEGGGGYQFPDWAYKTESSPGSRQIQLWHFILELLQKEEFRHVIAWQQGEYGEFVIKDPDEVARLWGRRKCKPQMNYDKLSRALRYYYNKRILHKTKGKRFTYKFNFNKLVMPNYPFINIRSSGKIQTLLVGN
Method in brief: as §1

ETV6 = ETV6 (Homo sapiens, UniProt P41212 1-452); settings: protein: recombinant; tags: N-terminal GST; dsDNA, one strand shown
Method in brief: as §1

Chain of ETV6 (P41212 whole entry): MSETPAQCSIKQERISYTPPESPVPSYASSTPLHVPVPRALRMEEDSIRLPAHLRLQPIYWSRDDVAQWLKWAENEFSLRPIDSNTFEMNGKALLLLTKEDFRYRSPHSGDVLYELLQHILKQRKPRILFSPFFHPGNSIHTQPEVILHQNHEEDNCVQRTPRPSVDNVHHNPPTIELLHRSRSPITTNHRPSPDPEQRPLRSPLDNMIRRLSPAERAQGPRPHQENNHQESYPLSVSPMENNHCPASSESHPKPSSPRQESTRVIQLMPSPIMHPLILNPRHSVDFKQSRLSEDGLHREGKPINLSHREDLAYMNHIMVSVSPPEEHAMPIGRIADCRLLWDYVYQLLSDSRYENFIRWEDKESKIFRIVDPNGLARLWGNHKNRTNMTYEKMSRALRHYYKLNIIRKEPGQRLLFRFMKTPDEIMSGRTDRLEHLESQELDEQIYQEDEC
Chain of CRX (O43186 whole entry): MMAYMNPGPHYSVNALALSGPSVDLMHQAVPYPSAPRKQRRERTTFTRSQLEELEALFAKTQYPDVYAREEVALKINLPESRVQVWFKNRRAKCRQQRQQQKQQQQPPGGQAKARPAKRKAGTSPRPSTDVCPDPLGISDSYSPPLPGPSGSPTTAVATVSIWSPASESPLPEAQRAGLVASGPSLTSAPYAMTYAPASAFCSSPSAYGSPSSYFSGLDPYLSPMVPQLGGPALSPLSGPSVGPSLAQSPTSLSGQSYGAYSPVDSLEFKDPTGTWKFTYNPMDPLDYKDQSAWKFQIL
Chain of HSF1 (Q00613 whole entry): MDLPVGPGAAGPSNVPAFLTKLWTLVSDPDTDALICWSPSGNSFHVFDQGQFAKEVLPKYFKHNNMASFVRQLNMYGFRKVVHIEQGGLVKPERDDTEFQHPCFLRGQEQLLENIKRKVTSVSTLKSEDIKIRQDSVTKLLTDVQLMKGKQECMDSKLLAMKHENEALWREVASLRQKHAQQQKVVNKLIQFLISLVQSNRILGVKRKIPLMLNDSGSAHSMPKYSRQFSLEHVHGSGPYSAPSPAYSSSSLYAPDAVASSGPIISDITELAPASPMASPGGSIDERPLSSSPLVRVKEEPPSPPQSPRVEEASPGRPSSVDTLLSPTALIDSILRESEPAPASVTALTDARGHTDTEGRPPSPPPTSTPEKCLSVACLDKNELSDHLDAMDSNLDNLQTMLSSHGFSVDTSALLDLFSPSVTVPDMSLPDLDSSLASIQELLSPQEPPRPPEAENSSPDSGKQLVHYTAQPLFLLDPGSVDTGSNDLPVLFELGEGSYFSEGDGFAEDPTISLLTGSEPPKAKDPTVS
Chain of ETV1 (P50549 whole entry): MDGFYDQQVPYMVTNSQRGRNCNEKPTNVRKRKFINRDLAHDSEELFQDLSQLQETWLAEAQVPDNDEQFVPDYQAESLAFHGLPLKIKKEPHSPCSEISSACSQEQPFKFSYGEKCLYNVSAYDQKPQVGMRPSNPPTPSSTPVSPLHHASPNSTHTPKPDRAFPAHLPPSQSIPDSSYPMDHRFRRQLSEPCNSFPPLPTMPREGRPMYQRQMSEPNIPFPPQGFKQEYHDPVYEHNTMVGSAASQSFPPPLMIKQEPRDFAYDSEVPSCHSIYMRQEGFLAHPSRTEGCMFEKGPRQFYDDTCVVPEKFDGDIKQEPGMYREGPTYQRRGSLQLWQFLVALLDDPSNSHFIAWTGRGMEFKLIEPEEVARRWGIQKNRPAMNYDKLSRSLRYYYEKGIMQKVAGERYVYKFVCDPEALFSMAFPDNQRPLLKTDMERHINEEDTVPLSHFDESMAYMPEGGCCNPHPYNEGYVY
Chain of ELF4 (Q99607 whole entry): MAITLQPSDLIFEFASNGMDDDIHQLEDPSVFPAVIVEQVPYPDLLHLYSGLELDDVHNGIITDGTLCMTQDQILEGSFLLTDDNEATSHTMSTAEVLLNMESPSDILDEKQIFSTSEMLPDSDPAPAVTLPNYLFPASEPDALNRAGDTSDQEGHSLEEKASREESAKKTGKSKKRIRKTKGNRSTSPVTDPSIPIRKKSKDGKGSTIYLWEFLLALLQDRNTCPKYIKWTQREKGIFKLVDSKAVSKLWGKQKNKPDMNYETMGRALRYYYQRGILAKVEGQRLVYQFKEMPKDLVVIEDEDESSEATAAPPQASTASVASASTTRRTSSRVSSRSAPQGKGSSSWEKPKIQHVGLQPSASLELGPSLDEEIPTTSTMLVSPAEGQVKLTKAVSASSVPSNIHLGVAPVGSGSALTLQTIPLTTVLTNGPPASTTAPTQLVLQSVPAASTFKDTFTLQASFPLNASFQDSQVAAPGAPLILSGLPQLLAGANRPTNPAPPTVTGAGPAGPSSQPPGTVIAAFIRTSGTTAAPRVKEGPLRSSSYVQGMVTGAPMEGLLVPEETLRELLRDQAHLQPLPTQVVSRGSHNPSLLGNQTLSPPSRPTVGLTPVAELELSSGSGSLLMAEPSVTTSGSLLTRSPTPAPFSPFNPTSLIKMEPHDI
Chain of ETV5 (P41161 whole entry): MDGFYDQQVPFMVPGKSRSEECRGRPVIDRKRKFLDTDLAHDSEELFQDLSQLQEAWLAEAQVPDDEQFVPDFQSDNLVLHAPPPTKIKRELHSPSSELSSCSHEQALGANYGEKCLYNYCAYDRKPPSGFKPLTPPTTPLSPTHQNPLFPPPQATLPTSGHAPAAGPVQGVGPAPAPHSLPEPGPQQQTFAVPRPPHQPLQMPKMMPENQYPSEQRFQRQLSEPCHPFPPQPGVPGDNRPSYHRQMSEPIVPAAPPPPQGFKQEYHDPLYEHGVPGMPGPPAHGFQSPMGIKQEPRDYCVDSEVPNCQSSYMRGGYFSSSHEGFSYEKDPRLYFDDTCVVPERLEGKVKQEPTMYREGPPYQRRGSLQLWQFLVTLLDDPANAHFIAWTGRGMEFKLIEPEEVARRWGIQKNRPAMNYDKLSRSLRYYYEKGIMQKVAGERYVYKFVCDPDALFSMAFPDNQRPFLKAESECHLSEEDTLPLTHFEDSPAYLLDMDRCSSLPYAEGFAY

Sequence	binding signal (FEV)	binding signal (ETV5)	binding signal (HSF1)	binding signal (SPIC)	binding signal (ELF4)	binding signal (ELK4)	binding signal (ETV2)	binding signal (ELF3)	binding signal (CRX)	binding signal (ETV1)	binding signal (ERF)	binding signal (ETV3L)	binding signal (ETS2)	binding signal (SPDEF)	binding signal (ETV7)	binding signal (ELF5)	binding signal (ETV3)	binding signal (ETV6)
AACCCG	1.44 fold enrichment (6-mer frequency, TF over GST control)	1.51 fold enrichment (6-mer frequency, TF over GST control)	1.07 fold enrichment (6-mer frequency, TF over GST control)	1.47 fold enrichment (6-mer frequency, TF over GST control)	1.51 fold enrichment (6-mer frequency, TF over GST control)	1.26 fold enrichment (6-mer frequency, TF over GST control)	1.47 fold enrichment (6-mer frequency, TF over GST control)	1.6 fold enrichment (6-mer frequency, TF over GST control)	1.2 fold enrichment (6-mer frequency, TF over GST control)	1.58 fold enrichment (6-mer frequency, TF over GST control)	1.42 fold enrichment (6-mer frequency, TF over GST control)	1.34 fold enrichment (6-mer frequency, TF over GST control)	1.45 fold enrichment (6-mer frequency, TF over GST control)	1.63 fold enrichment (6-mer frequency, TF over GST control)	1.47 fold enrichment (6-mer frequency, TF over GST control)	1.52 fold enrichment (6-mer frequency, TF over GST control)	1.57 fold enrichment (6-mer frequency, TF over GST control)	1.5 fold enrichment (6-mer frequency, TF over GST control)
CTTATC	1.2 fold enrichment (6-mer frequency, TF over GST control)	1.13 fold enrichment (6-mer frequency, TF over GST control)	1.6 fold enrichment (6-mer frequency, TF over GST control)	1.34 fold enrichment (6-mer frequency, TF over GST control)	1.12 fold enrichment (6-mer frequency, TF over GST control)	1.18 fold enrichment (6-mer frequency, TF over GST control)	1.03 fold enrichment (6-mer frequency, TF over GST control)	1.14 fold enrichment (6-mer frequency, TF over GST control)	2.44 fold enrichment (6-mer frequency, TF over GST control)	1.18 fold enrichment (6-mer frequency, TF over GST control)	1.12 fold enrichment (6-mer frequency, TF over GST control)	1.22 fold enrichment (6-mer frequency, TF over GST control)	1.12 fold enrichment (6-mer frequency, TF over GST control)	1.23 fold enrichment (6-mer frequency, TF over GST control)	1.1 fold enrichment (6-mer frequency, TF over GST control)	1.17 fold enrichment (6-mer frequency, TF over GST control)	1.15 fold enrichment (6-mer frequency, TF over GST control)	1.1 fold enrichment (6-mer frequency, TF over GST control)
